Data: PubChem BioAssay (Tox21)
Records with an inconclusive call do not appear. Activity calls are given as the source filed them. Unless noted, the call rests on the fitted dose curve; in most records, active means well fitted curve in the direction sought with a large enough effect in the repeat runs; inconclusive means weak or mixed curves; inactive means no such curve, though single readings can be large; an effect the other way counts as inactive or inconclusive.

Columns and labels:
[1] = qHTS assay to identify small molecule agonists of the peroxisome proliferator-activated receptor delta (PPARd) signaling pathway - cell viability counter screen (AID 743211); further: nearly all actives have a fitted effect of over 55% in size
Method in brief: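 Viability was measured as CellTiter-Glo luminescence (30 min, room temperature) in the same wells as the beta-lactamase readout. GeneBLAzer PPARd UAS-bla HEK293H cells received compound after 5 h plating and were incubated 17 h at 37 C.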

[2] = biological target: Peroxisome proliferator-activated receptor delta (Homo sapiens) (UniProt Q03181); assay: qHTS assay to identify small molecule agonists of the peroxisome proliferator-activated receptor delta (PPARd) signaling pathway (AID 743212; calls by dose curve)
Method in brief: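 A PPARd-bla HEK293H line with beta-lactamase under an Upstream Activator Sequence is treated with compounds at 37 C. Substrate loading for 2 h at room temperature precedes the fluorescence measurement.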

[3] = qHTS assay to identify small molecule antagonists of the peroxisome proliferator-activated receptor delta (PPARd) signaling pathway - cell viability counter screen (AID 743213); further: nearly all actives have a fitted effect of over 50% in size
Method in brief: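 Cytotoxicity counter screen: CellTiter-Glo luminescence read 30 min after addition, in the same wells as the reporter assay. There, PPARd UAS-bla HEK293H cells (3000/well) were treated 17 h at 37 C with compound and 300 nM L165041.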

[4] = qHTS assay to identify small molecule agonists of the farnesoid-X-receptor (FXR) signaling pathway - cell viability counter screen (AID 743218); further: nearly all actives have a fitted effect of over 45% in size
Method in brief: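 HEK 293T FXR-bla cells; 5 h pre-incubation, 16 h compound exposure at 37 C; LiveBLAzer substrate 2 h RT, then CellTiter-Glo 30 min RT, luminescence.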

[5] = qHTS assay to identify small molecule antagonists of the farnesoid-X-receptor (FXR) signaling pathway - cell viability counter screen (AID 743221; active means well fitted cell-killing curve with a large enough effect in the repeat runs, not every such curve was filed as active; further: nearly all actives have a fitted effect of over 50% in size)
Method in brief: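 Cytotoxicity counter screen run in the FXR-bla reporter wells: HEK 293T cells exposed to compound with 50 uM (final) chenodeoxycholic acid for 16 h, 37 C, then viability measured by CellTiter-Glo luminescence after 30 min, room temperature.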

[6] = biological target: Vitamin D3 receptor (Homo sapiens) (UniProt P11473); assay: qHTS assay to identify small molecule antagonists of the vitamin D receptor (VDR) signaling pathway (AID 743223; active means well fitted inhibition curve with a large enough effect in the signal ratio in the repeat runs, not every such curve was filed as active; the % refers to the signal ratio)
Method in brief: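 Antagonist mode: compound added to VDR-bla cells alongside agonist 1alpha,25-dihydroxyvitamin D3 (3 nM final), incubation 16 h at 37C. Read-out is LiveBLAzer FRET fluorescence, 2 h at room temperature.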

[7] = qHTS assay to identify small molecule agonists of the vitamin D receptor (VDR) signaling pathway - cell viability counter screen (AID 743224); further: series mostly up to about 63 µM; nearly all actives have a fitted effect of over 50% in size
Method in brief: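 Luminescence from CellTiter-Glo, read after 30 min at room temperature, reports viability of VDR-bla cells treated with compounds for 16 h at 37C in the wells used for the beta-lactamase FRET read.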

[8] = qHTS assay to identify small molecule agonists of the NFkB signaling pathway (AID 1159509; active means well fitted curve in the direction sought with a large enough effect in the signal ratio in the repeat runs, not every such curve was filed as active; the % refers to the signal ratio; further: series mostly up to about 61 µM)
Method in brief: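 NFkB-bla ME-180 cells carry a beta-lactamase reporter under an NF-kB response element. They were plated overnight, then exposed to compounds for 5 h at 37 C. Read-out is LiveBLAzer FRET after 1.5 hr at room temperature (405 nm excitation; 460/530 nm emission).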

[9] = qHTS assay to identify small molecule agonists of the NFkB signaling pathway - cell viability counter screen (AID 1159515; calls by dose curve; further: series mostly up to about 61 µM; nearly all actives have a fitted effect of over 55% in size)
Method in brief: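 Luminescence from CellTiter-Glo (30 min, room temperature) gives viability, measured in the same wells as the beta-lactamase reporter read. Cells were NFkB-bla ME-180, 2,000 per well, treated 5 hr with compounds.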

[10] = qHTS assay to identify small molecule agonists of the endoplasmic reticulum stress response signaling pathway (AID 1159516; active means well fitted activation curve with a large enough effect in the signal ratio in the repeat runs, not every such curve was filed as active; the % refers to the signal ratio)
Method in brief: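 Read-out is beta-lactamase cleavage of a FRET substrate (405 nm excitation; 460 and 530 nm emissions) in ESRE-bla HeLa cells after a 5 hr compound exposure at 37 C. Substrate incubation ran 2 hr at room temperature.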

[11] = qHTS assay to identify small molecule agonists of the endoplasmic reticulum stress response signaling pathway - cell viability counter screen (AID 1159517; calls by dose curve;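 further: HeLa cells carrying an ER stress response element beta-lactamase reporter; series mostly up to about 61 µM; nearly all actives have a fitted effect of over 50% in size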)
Method in brief: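 CellTiter-Glo was added to wells already read for beta-lactamase FRET, and luminescence was recorded 30 min later. Cells: ESRE-bla HeLa, 1,500 per well, compound exposure 5 hr at 37 C.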

[12] = qHTS assay to identify small molecule antagonists of the retinoid-related orphan receptor gamma (ROR-gamma) signaling pathway - cell viability counter screen (AID 1159520); further: nearly all actives have a fitted effect of over 50% in size
Method in brief: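 Tet-on ROR gamma CHO cells (1,000/well) were plated 4 hr, given compounds in DMSO for 2 hr at 37 C, then induced with 1 uM final doxycycline for 16 hr. Viability was read as ATP by CellTiter-Glo luminescence after 30 min.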

[13] = biological target: Nuclear receptor ROR-gamma (Homo sapiens) (UniProt P51449); assay: qHTS assay to identify small molecule antagonists of the retinoid-related orphan receptor gamma (ROR-gamma) signaling pathway (AID 1159521)
Method in brief: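 Antagonist read-out: drop in luminescence (ONE-Glo) from an RORE-LUC reporter in CHO cells with doxycycline-inducible ROR-gamma; 2 hr compound pretreatment, 1 uM doxycycline, 16 hr incubation at 37 C.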

[14] = qHTS assay to identify small molecule agonists of the AP-1 signaling pathway - cell viability counter screen (AID 1159525; calls by dose curve; further: nearly all actives have a fitted effect of over 55% in size)
Method in brief: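 ME-180 AP-1-bla, 2500 cells/well, Opti-MEM + 0.5% dialyzed FBS; overnight 37 °C; cpd 15-pt titration, 5 h 37 °C; CellTiter-Glo 30 min RT; luminescence read; normalised to TOAB and DMSO controls.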

[15] = qHTS assay to identify small molecule agonists of the AP-1 signaling pathway (AID 1159526; calls by dose curve)
[16] = biological target: Vitamin D3 receptor (Homo sapiens) (UniProt P11473); assay: qHTS assay to identify small molecule agonists of the vitamin D receptor (VDR) signaling pathway (AID 743222; calls by dose curve)
Method in brief: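 VDR-bla cells, 2,000/well; 4 h preincubation 37C; cpd (DMSO) 16 h; LiveBLAzer B/G substrate 2 h RT; fluorescence intensity read.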

[17] = qHTS assay to identify small molecule antagonists of the vitamin D receptor (VDR) signaling pathway - cell viability counter screen (AID 743225); further: nearly all actives have a fitted effect of over 50% in size
Method in brief: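 Cytotoxicity counter screen read by CellTiter-Glo luminescence (30 min, room temperature) in the same wells as the VDR-bla antagonist readout. HEK 293T VDR-UAS-bla cells had 16 h at 37C with compound and 3 nM (final) 1-alpha,25-dihydroxyvitamin D3, then 2 h with FRET substrate.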

[18] = biological target: Peroxisome proliferator-activated receptor delta (Homo sapiens) (UniProt Q03181); assay: qHTS assay to identify small molecule antagonists of the peroxisome proliferator-activated receptor delta (PPARd) signaling pathway (AID 743215; active means well fitted inhibition curve with a large enough effect in the signal ratio in the repeat runs, not every such curve was filed as active; the % refers to the signal ratio;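 further: cells stimulated with agonist L165041 at 300 nM final during compound exposure; series mostly up to about 62 µM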)
Method in brief: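 Read-out is beta-lactamase FRET fluorescence, measured 2 h after substrate addition at room temperature. Beforehand, UAS-bla HEK293H cells carrying the PPARd reporter were exposed to compounds with L165041 at 300 nM final for 17 h at 37 C.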

[19] = biological target: Bile acid receptor (Homo sapiens) (UniProt Q96RI1); assay: qHTS assay to identify small molecule antagonists of the farnesoid-X-receptor (FXR) signaling pathway (AID 743217; active means well fitted inhibition curve with a large enough effect in the signal ratio in the repeat runs, not every such curve was filed as active; the % refers to the signal ratio)
Method in brief: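 HEK 293T FXR-UAS-bla, 5000 cells/well; compound + CDCA 50 uM final; 16 h, 37 °C; B/G FRET substrate 2 h RT; fluorescence.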

[20] = biological target: Bile acid receptor (Homo sapiens) (UniProt Q96RI1); assay: qHTS assay to identify small molecule agonists of the farnesoid-X-receptor (FXR) signaling pathway (AID 743220; active means well fitted activation curve with a large enough effect in the signal ratio in the repeat runs, not every such curve was filed as active; the % refers to the signal ratio)
Method in brief: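 Beta-lactamase reporter under UAS control in GeneBLAzer FXR HEK 293T cells (5000/well) measured with LiveBLAzer FRET substrate after 2 h at room temperature. Compound exposure lasted 16 h at 37C.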

Measured: Potency

Chain of Bile acid receptor (Homo sapiens) (Q96RI1 whole entry, looked up): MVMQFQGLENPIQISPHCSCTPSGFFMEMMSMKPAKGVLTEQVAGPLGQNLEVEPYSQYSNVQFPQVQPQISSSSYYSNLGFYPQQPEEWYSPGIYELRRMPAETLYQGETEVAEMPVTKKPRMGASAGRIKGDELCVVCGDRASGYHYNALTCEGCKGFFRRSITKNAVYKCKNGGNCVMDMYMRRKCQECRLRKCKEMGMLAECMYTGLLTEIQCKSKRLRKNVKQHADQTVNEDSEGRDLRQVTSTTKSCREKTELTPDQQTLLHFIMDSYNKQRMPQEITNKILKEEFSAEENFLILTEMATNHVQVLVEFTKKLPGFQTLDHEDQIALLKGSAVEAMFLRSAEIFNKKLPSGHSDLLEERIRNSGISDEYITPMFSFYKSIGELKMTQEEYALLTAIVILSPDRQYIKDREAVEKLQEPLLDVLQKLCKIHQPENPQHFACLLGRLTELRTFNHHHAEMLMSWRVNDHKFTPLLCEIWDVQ
Chain of Peroxisome proliferator-activated receptor delta (Homo sapiens) (Q03181 whole entry, looked up): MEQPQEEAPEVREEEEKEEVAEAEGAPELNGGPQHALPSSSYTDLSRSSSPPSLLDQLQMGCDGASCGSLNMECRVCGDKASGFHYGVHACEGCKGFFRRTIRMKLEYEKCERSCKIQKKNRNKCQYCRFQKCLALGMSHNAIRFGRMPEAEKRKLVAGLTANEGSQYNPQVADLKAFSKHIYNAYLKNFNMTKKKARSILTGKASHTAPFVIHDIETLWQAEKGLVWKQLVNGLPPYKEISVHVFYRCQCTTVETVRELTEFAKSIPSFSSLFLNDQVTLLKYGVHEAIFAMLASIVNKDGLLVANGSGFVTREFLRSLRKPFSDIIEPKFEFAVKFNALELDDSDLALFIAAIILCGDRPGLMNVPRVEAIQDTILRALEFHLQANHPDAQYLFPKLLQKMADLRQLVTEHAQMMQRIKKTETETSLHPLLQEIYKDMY
Chain of Vitamin D3 receptor (Homo sapiens) (P11473 whole entry, looked up): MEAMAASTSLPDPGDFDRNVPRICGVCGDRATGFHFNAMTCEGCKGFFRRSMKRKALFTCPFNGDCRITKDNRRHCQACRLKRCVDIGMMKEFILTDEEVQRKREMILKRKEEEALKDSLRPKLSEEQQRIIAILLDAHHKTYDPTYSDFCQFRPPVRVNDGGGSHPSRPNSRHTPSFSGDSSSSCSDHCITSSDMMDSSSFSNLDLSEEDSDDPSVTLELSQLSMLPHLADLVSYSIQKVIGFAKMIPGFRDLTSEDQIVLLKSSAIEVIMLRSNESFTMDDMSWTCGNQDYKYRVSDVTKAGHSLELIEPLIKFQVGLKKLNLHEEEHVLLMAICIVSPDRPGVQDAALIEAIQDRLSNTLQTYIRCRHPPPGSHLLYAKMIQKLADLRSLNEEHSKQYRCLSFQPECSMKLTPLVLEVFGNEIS

CN(C)CCCNCCC#N
not listed: [16] | [17] | [18] | [19] | [20]
inactive: all other assays above

NS(=O)(=O)c1ccc(Cl)c(S(N)(=O)=O)c1
not listed: [2] | [18] | [19] | [20]
inactive: all other assays above

Cc1ccc(C(=O)C(=O)O)cc1C
not listed: [1] | [19] | [20]
inactive: all other assays above

CCCC(C)CC (configuration not stated)
not listed: [1] | [5] | [18] | [19] | [20]
inactive: all other assays above

CCC(=O)c1ccc(O)cc1
not listed: [2] | [18]
inactive: all other assays above

CN=C(NC#N)NCCSCc1csc(N=C(N)N)n1
not listed: [6] | [16] | [18] | [19] | [20]
inactive: all other assays above

Cn1c(=O)c2c(ncn2CC2OCCO2)n(C)c1=O
not listed: [1] | [6] | [16]
inactive: all other assays above

O=S1(=O)CCCC1
not listed: [2] | [5] | [18]
inactive: all other assays above

CCOC(=O)CCCCCCCCC(=O)OCC
not listed: [2] | [6] | [16] | [18] | [19] | [20]
inactive: all other assays above

Cc1ccc(S(=O)(=O)NC(=O)NC2CCCCCCC2)cc1
not listed: [2] | [18] | [19] | [20]
inactive: all other assays above

Cc1nc(C)nc(N2C[C@@H](C)N(c3ccnc([C@@H](C)O)n3)[C@@H](C)C2)n1
not listed: [2] | [5] | [16] | [18]
inactive: all other assays above

CCN(Cc1cccc(S(=O)(=O)O)c1)c1ccccc1
not listed: [2] | [16] | [18]
inactive: all other assays above

COc1cc([N+](=O)[O-])ccc1N
not listed: [4] | [6] | [7] | [18]
inactive: all other assays above

CC(C)COC(=O)CC(C(=O)OCC(C)C)S(=O)(=O)O (configuration not stated)
not listed: [6] | [18] | [19] | [20]
inactive: all other assays above

CCCOC(=O)CCCCC(=O)OCCC
not listed: [6] | [18] | [19] | [20]
inactive: all other assays above

CC(=O)Nc1ccc(C)cc1
not listed: [17] | [18] | [19] | [20]
inactive: all other assays above

CC(=O)N(CC(O)CO)c1c(I)c(C(=O)NCC(O)CO)c(I)c(C(=O)NCC(O)CO)c1I (configuration not stated)
not listed: [1] | [5] | [6] | [19] | [20]
inactive: all other assays above

C[C@@H]1C[C@H]2[C@@H]3C[C@H](F)C4=CC(=O)C=C[C@]4(C)[C@@]3(F)[C@@H](O)C[C@]2(C)[C@@]1(O)C(=O)CO
not listed: [2] | [16] | [18] | [19] | [20]
inactive: all other assays above
